# Where a name gives a salt, the structure may show the parent alone. Values without a mark were called inactive. Active and inactive are the calls of the source.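 The calls were made as follows: active = luciferase signal above three times the same-plate solvent-only control wells; inactive = the rest.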 Peptide text beside a SMILES is read from it. * marks the point of attachment. Tfa = O=C(C(F)(F)F)*
# Molecular target: Mitogen-activated protein kinase 7 (Homo sapiens) (UniProt Q13164)
# Test: Gal4-ERK5 driven luciferase induction – cell-based, HTS, primary screen (AID 1508626);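 also: luciferase driven by Gal4-ERK5 fusion binding five Gal4 sites before minimal TATA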
# Settings: HeLa Gal4-ERK5 transactivation, 18 h, at 5 µM, hits give high values
# Sequence of Mitogen-activated protein kinase 7 (Homo sapiens) (Q13164 whole entry, looked up, the tested form may be a part): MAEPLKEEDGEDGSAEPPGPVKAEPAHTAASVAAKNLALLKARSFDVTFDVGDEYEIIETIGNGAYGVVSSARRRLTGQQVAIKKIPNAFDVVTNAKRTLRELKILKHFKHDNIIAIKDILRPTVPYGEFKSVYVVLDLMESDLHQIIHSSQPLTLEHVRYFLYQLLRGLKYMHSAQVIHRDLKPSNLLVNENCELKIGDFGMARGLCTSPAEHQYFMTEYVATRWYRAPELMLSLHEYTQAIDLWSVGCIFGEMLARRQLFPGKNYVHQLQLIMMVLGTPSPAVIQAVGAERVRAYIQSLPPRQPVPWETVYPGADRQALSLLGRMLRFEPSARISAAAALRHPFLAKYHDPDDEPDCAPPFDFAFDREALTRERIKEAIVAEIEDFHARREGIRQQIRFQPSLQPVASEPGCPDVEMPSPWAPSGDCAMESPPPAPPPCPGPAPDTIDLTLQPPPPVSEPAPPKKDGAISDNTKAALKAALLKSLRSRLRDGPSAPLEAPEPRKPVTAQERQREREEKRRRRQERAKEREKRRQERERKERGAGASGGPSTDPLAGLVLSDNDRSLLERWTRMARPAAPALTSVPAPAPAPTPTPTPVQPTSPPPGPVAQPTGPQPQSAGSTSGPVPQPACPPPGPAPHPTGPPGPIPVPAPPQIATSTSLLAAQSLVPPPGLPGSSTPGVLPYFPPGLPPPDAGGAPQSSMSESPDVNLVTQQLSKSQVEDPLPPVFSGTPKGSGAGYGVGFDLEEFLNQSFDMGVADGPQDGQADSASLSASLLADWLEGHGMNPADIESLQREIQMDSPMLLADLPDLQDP
row,SMILES,luciferase signal
1,CC[C@H](C)[C@H](N)C(=O)N1CCC[C@H]1C(=O)N[C@H](C(=O)O)[C@@H](C)CC,120 AU
2,C=CCCCCCCCCCCCC(O)CC(O)CO (stereo not given),220 AU (active)
3,COc1ccc(-c2coc3cc(OC(C)=O)cc(OC(C)=O)c3c2=O)cc1,80 AU
4,CC1=C2[C@H](/C=C(\C)C(=O)O)CC[C@@H](C)[C@H]2CC1,68 AU
5,CC(=O)O[C@@H]1C=C[C@@]2(C)C(C[C@@H](OC(C)=O)[C@@]3(C)C4=CC(=O)O[C@@H](c5ccoc5)[C@]4(C)CCC23)C1(C)C (stereo not given in full),20 AU
6,CC(=O)O[C@H]1CC[C@]2(C)[C@H]3CC=C4[C@@H]5CC(C)(C)CC[C@]5(C)CC[C@@]4(C)[C@]3(C)CC[C@H]2C1(C)C,64 AU
7,CC(C)=CCC[C@@H](C)[C@@H]1CC[C@]2(C)C3=C(CC[C@@]12C)[C@@]1(C)CC[C@H](O)C(C)(C)[C@@H]1CC3,68 AU
8,CCCCC/C=C/CCC(=O)N[C@H]1[C@H](Oc2c3cc4cc2Oc2ccc(cc2Cl)[C@@H](O[C@@H]2O[C@H](CO)[C@@H](O)[C@H](O)[C@H]2NC(C)=O)[C@@H]2NC(=O)[C@H](NC(=O)[C@@H]4NC(=O)[C@H]4NC(=O)C(Cc5ccc(c(Cl)c5)O3)NC(=O)[C@@H](N)c3ccc(O)c(c3)Oc3cc(O)cc4c3)c3ccc(O)c(c3)-c3c(OC4O[C@H](CO)[C@@H](O)[C@H](O)[C@@H]4O)cc(O)cc3[C@@H](C(=O)O)NC2=O)O[C@H](CO)[C@@H](O)[C@@H]1O (stereo not given in full),52 AU
9,CCCCCCCCCCCC[C@@H](C(=O)O)[C@H](C)C(=O)O,32 AU
10,CC(=O)Oc1cc(C)c2c(c1C=O)Oc1c(c(C)c(OC(C)=O)c3c1C(OC(C)=O)OC3=O)OC2=O (stereo not given),172 AU
11,CC(=O)OCC(=O)[C@@]1(O)CCC2C3CC[C@@H]4C[C@H](O)CC[C@]4(C)C3C(=O)C[C@@]21C (stereo not given in full),112 AU
12,N[C@@H](C=O)[C@@H](O[C@@H]1O[C@H](C(=O)O)[C@@H](O)[C@H](O)[C@H]1O)[C@@H](O)[C@H](O)CO,20 AU
13,CC(C)=CCC/C(C)=C/CC/C(C)=C/CC/C(C)=C/CO,0 AU
14,O[C@H]1[C@H](O)[C@@H](O)C2OC[C@H]1O2,60 AU
15,Oc1ccc2c(c1)OC[C@]1(O)Cc3cc(O)c(O)cc3[C@H]21,28 AU
16,CC(=O)Oc1ccc2c(c1)CC[C@@H]1[C@@H]2CC[C@]2(C)[C@@H](OC(C)=O)CC[C@@H]12,8 AU
17,C/C=C(/C)C(=O)O[C@H]1[C@H](OC(C)=O)[C@]2(CO)[C@H](O)C[C@]3(C)C(=CC[C@@H]4[C@@]5(C)CC[C@H](O[C@@H]6O[C@H](C(=O)O)[C@@H](O[C@@H]7O[C@H](CO)[C@@H](O)[C@H](O)[C@H]7O)[C@H](O)[C@H]6O[C@@H]6O[C@H](CO)[C@@H](O)[C@H](O)[C@H]6O)[C@](C)(CO)[C@@H]5CC[C@]43C)[C@@H]2CC1(C)C,276 AU
18,CCCCCCCCCCCCCCC(C(=O)O)C(O)(CC(=O)OC)C(=O)O (stereo not given),64 AU
19,CO/N=C1\C[C@]2(C[C@@H]3C[C@@H](C/C=C(\C)C[C@@H](C)/C=C/C=C4\CO[C@@H]5[C@H](O)C(C)=C[C@@H](C(=O)O3)[C@]45O)O2)O[C@H](/C(C)=C/C(C)C)[C@H]1C,40 AU
20,CC1(C)CCCC2(C)C3C(O)CC2(C)C(O)C31 (stereo not given),64 AU

row,SMILES,luciferase signal
1,CC(=O)O[C@@](C)(CCC=C(C)C)C1CC=C(C)CC1 (stereo not given in full),72 AU
2,O=C(O)C(O)C(O)(Cc1ccc(O)cc1)C(=O)O (stereo not given),16 AU
3,COC(=O)CC[C@@H](C)[C@H]1CC[C@H]2[C@@H]3CC[C@@H]4C[C@H](O)CC[C@]4(C)[C@H]3C[C@H](O)[C@]12C,108 AU
4,Nc1ncnc2c1ncn2[C@H]1C[C@H](O)[C@@H](CO)O1,136 AU
5,COc1ccc(-c2cc(=O)c3c(O)c(OC)c(OC)c(OC)c3o2)cc1,120 AU
6,CC(C)CCC[C@@H](C)[C@H]1CC[C@H]2[C@@H]3C=CC4=CC(=O)CC[C@]4(C)[C@H]3CC[C@]12C,44 AU
7,CC[C@H](CC[C@@H](C)[C@H]1CC[C@H]2[C@@H]3CC[C@H]4C[C@@H](O)CC[C@]4(C)[C@H]3CC[C@]12C)C(C)C,12 AU
8,C=CCCCCCCCCCCCC(O)CC(O)COC(C)=O (stereo not given),48 AU
9,CC(=O)[C@H]1CC[C@H]2[C@@H]3CCC4=CC(=O)CC[C@]4(C)[C@H]3C(OC(=O)CCC(=O)O)C[C@]12C (stereo not given in full),60 AU
10,CO/N=C(/C(=O)NC1C(=O)N2C(C(=O)O)=C(CSc3nc(=O)c(=O)[nH]n3C)CS[C@H]12)c1csc(N)n1 (stereo not given in full),52 AU
11,CC(C)(O)[C@H]1CC[C@]2(C)[C@H]3CC[C@@H]4[C@@]5(C)CCCC(C)(C)[C@@H]5[C@@H](O)C[C@@]4(C)[C@]3(C)CC[C@@H]12,84 AU
12,C=C1C(=O)C23C(O)C1CCC2C12COC3(O)C(O)C1C(C)(C)CCC2O (stereo not given),108 AU
13,CC(C)c1c(O)ccc2c1CCC1[C@@](C)(CO)CCC[C@]21C (stereo not given in full),112 AU
14,COC(=O)/C=C/C(C)=C\C=C\C(C)=C\C=C\C=C(C)\C=C\C=C(C)\C=C\C(=O)O,64 AU
15,CC1=C2[C@@H]([C@H](C)CC[C@H]2/C=C(\C)C(=O)O)[C@H](O)C1,24 AU
16,C[C@@H]1CC[C@@]2(OC1)O[C@H]1C[C@H]3[C@@H]4CC[C@@H]5C[C@@H](O)CC[C@]5(C)[C@H]4CC[C@]3(C)[C@H]1[C@@H]2C,20 AU
17,C=CCSC[C@H](N)C(=O)O,44 AU
18,CC1(C)C[C@@H]2/C(CO)=C\C=C/[C@@](C)(O)CC[C@]21O,64 AU
19,CC(C)C(NC(=O)C(Cc1ccc(O)cc1)NC(=O)C(NC(=O)C(F)(F)F)C(C)C)C(=O)O (stereo not drawn) (Tfa-Val-Tyr-Val-OH; configuration not given here),64 AU
20,CC[C@H](/C=C/[C@@H](C)[C@H]1CC[C@H]2[C@@H]3CCC4=CC(=O)CC[C@]4(C)[C@H]3CC[C@]12C)C(C)C,56 AU
